Source: the antibiotic and cytotoxicity screens of Wong et al. (2023)
The campaign covered roughly 39,000 compounds. About 1,500 (3.8%) were called active. The full list was thinned out, with actives kept by preference.

system: HSkMC (human skeletal muscle cells); experiment: cytotoxicity call (relative viability < 0.9); settings: 10 µM

Row | Compound | cytotoxicity call
1 | O=C(CN1CCOCC1)N[C@@H]1CC[C@H](CCn2cc(C3CC3)nn2)O[C@H]1CO | inactive
2 | C[C@H](CO)N1C[C@H](C)[C@@H](CN(C)Cc2ccc(Oc3ccccc3)cc2)Oc2ccc(NS(=O)(=O)c3ccc(Cl)cc3)cc2C1=O | inactive
3 | CN(C)C(=O)c1cccc(-c2cccc(-c3nc(C(=O)NC4CCCCC4)cc4c3[C@@H](CCO)N([S@@](=O)C(C)(C)C)C4)c2)c1 | active
4 | CC(=O)O[C@H](C[C@H](O)C(C)(O)CCC=C(C)C)/C(C)=C/COC[C@@H](O)[C@@H](O)[C@@H](O)[C@@H](O)CO (stereo not given in full) | inactive
5 | C[C@H]1CN([C@@H](C)CO)C(=O)c2cc(NC(=O)Nc3ccc(F)cc3)ccc2O[C@@H]1CN(C)CC1CCCCC1 | inactive
6 | Oc1ccc(Cl)c2cccnc12 [listing 2 of 2 here] | active
7 | C[C@H]1CN([C@@H](C)CO)C(=O)c2cccc(NC(=O)CCCCCC(=O)Nc3ccccc3N)c2O[C@@H]1CN(C)Cc1ccc(C(F)(F)F)cc1 | inactive
8 | COc1ccc(O)cn1 | inactive
9 | C[C@@H]1CCCCO[C@H](CN(C)Cc2ccccc2)[C@@H](C)CN([C@H](C)CO)C(=O)c2cc(NC(=O)Nc3ccc(C(F)(F)F)cc3)ccc2O1 | active
10 | C[C@@H]1CCCCO[C@H](CN(C)Cc2ccccc2)[C@H](C)CN([C@@H](C)CO)C(=O)c2cc(NC(=O)Nc3cccc4ccccc34)ccc2O1 | active
11 | C[C@H]1CN([C@@H](C)CO)C(=O)c2cccc(NC(=O)Nc3ccc(C(F)(F)F)cc3)c2O[C@@H]1CN(C)CC1CCCCC1 | active
12 | C[C@H](CO)N1C[C@H](C)[C@@H](CN(C)C(=O)Nc2cccc3ccccc23)OCCCC[C@H](C)Oc2ccc(NS(=O)(=O)c3cn(C)cn3)cc2C1=O | inactive
13 | COc1ccc(NC(=O)Nc2ccc3c(c2)CC(=O)N([C@H](C)CO)C[C@@H](C)[C@H](CN(C)Cc2ccc(C(F)(F)F)cc2)O3)cc1 | inactive
14 | Cc1ccc(S(=O)(=O)N[C@H]2CC[C@@H](CC(=O)N3CCC(Cc4ccccc4)CC3)O[C@H]2CO)cc1 | inactive
15 | Cc1noc(C)c1S(=O)(=O)N(C)C[C@H]1Oc2ccc(NS(C)(=O)=O)cc2CC(=O)N([C@@H](C)CO)C[C@H]1C | inactive
16 | COc1ccc(S(=O)(=O)N(C)C[C@H]2OCCCC[C@H](C)Oc3ccc(NC(=O)Nc4ccc(C(F)(F)F)cc4)cc3C(=O)N([C@@H](C)CO)C[C@@H]2C)cc1 | inactive
17 | Cc1ccc(S(=O)(=O)N(C)C[C@@H]2Oc3ccc(NS(=O)(=O)c4cccs4)cc3CC(=O)N([C@@H](C)CO)C[C@@H]2C)cc1 | inactive
18 | CO[C@H]1CN(C)C(=O)c2ccc(NS(C)(=O)=O)cc2OC[C@@H](C)N(C(=O)C2CCCCC2)C[C@H]1C | inactive
19 | COc1ccc(CN(C)C[C@H]2Oc3ccc(NC(=O)Nc4cccc5ccccc45)cc3CC(=O)N([C@H](C)CO)C[C@H]2C)cc1 | active
20 | CC[C@H]1CN(C)N1C(=O)[C@@H]1CCCO1 | inactive
21 | C[n+]1c2cc(N)ccc2cc2ccc(N)cc21.[Cl-] | inactive
22 | C[C@@H]1O[C@H]2Oc3c(-c4ccc(O)cc4)oc4cc(O)c(c(O)c4c3=O)-c3cc(ccc3O)/C=C\C(=O)OC[C@H]3O[C@@H](O[C@H]([C@H]1O)[C@H]2O)[C@H](O)[C@@H](O)[C@@H]3O | inactive

Row | Compound | cytotoxicity call
23 | C[C@@H]1CN([C@H](C)CO)C(=O)c2cc(NS(=O)(=O)c3cn(C)cn3)ccc2O[C@@H]1CN(C)Cc1ccc(C(=O)Nc2ccccc2N)cc1 | inactive
24 | C[C@@H]1CCCCO[C@H](CN(C)CC2CC2)[C@@H](C)CN([C@H](C)CO)C(=O)c2cc(NS(=O)(=O)c3ccc(Cl)cc3)ccc2O1 | inactive
25 | CC(C)NC(=O)N(C)C[C@H]1Oc2c(NS(=O)(=O)c3ccc(Cl)cc3)cccc2C(=O)N([C@@H](C)CO)C[C@@H]1C | inactive
26 | COc1ccccc1C#Cc1ccc2c(c1)O[C@@H](CN(C)Cc1cccnc1)[C@@H](C)CN([C@@H](C)CO)S2(=O)=O | inactive
27 | Cc1cc(C)c(C)c(C(=O)O)c1C | inactive
28 | COc1cccc(C#Cc2cnc3c(c2)C(=O)N([C@@H](C)CO)C[C@H](C)[C@@H](CN(C)C(=O)C2CCC2)O3)c1 | inactive
29 | C[C@@H]1CCCCO[C@H](CN(C)Cc2ccccc2)[C@@H](C)CN([C@@H](C)CO)C(=O)c2cc(NC(=O)Nc3ccc(C(F)(F)F)cc3)ccc2O1 | active
30 | C[C@@H]1CN([C@H](C)CO)C(=O)c2cc(NC(=O)Nc3cccc4ccccc34)ccc2O[C@@H]1CN(C)Cc1ccc(-c2ccccc2)cc1 | inactive
31 | COc1cccc2c1C(=O)c1c(O)c3c(c(O)c1C2=O)CC(O)(C(=O)CO)CC3OC1CC(N)C(O)C(C)O1 (stereo not given) [listing 2 of 2 here] | inactive
32 | C[C@H]1CN([C@@H](C)CO)C(=O)c2cccc(NC(=O)Nc3cccc4ccccc34)c2O[C@H]1CN(C)C(=O)Nc1cccc2ccccc12 | inactive
33 | CO[C@H]1O[C@H](CO)[C@@H](OC(=O)Nc2ccc3c(c2)OCO3)[C@H](OC(=O)Nc2ccc3c(c2)OCO3)[C@@H]1OC(=O)Nc1ccc2c(c1)OCO2 | inactive
34 | Cc1ccc(S(=O)(=O)Nc2ccc3c(c2)CC(=O)N([C@H](C)CO)C[C@@H](C)[C@@H](CN(C)Cc2ccc(Cl)c(Cl)c2)O3)cc1 | active
35 | C[C@@H]1CN([C@@H](C)CO)C(=O)c2c(c3ccccc3n2C)-c2ccccc2CO[C@@H]1CN(C)Cc1cccc(F)c1 | inactive
36 | CC(=O)N[C@H]1[C@H](Oc2nc3cc(C)ccc3o2)O[C@H](CO)[C@@H](O)[C@@H]1O | inactive
37 | C[C@@H]1CN([C@H](C)CO)C(=O)c2cc(NC(=O)Cc3ccccc3)ccc2O[C@@H](C)CCCCO[C@@H]1CN(C)C(=O)C1CCCCC1 | inactive
38 | C[C@H]1CCCCO[C@@H](CN(C)S(=O)(=O)c2cccs2)[C@@H](C)CN([C@@H](C)CO)C(=O)c2cc(NC(=O)NC3CCCCC3)ccc2O1 | inactive
39 | C[C@H](CO)N1C[C@H](C)[C@H](CN(C)C(=O)c2cnccn2)Oc2cc(Br)ccc2S1(=O)=O | inactive
40 | C[C@@H]1CN([C@H](C)CO)C(=O)c2cc(NC(=O)Nc3cccc4ccccc34)ccc2O[C@@H](C)CCCCO[C@@H]1CN(C)Cc1ccc2c(c1)OCO2 | active
41 | C[C@H](CO)N1C[C@H](C)[C@@H](CN(C)Cc2ccc(C(F)(F)F)cc2)OCCCC[C@H](C)Oc2ccc(NC(=O)NC3CCCCC3)cc2C1=O | active
42 | C[C@H]1CCCCO[C@@H](CN(C)C(=O)Nc2ccccc2)[C@@H](C)CN([C@@H](C)CO)C(=O)c2cc(NC(=O)NC3CCCCC3)ccc2O1 | inactive
43 | C[C@@H]1CN([C@H](C)CO)C(=O)c2cc(NS(=O)(=O)c3ccccc3)ccc2O[C@@H]1CN(C)S(=O)(=O)c1cccs1 | inactive
44 | C[C@H]1CN([C@@H](C)CO)C(=O)Cc2cc(NS(=O)(=O)c3ccc(F)cc3)ccc2O[C@H]1CN(C)S(=O)(=O)c1cn(C)cn1 | inactive

Row | Compound | cytotoxicity call
45 | COc1ccc(C#Cc2ccc([C@H]3[C@H]4CN(S(=O)(=O)c5cn(C)cn5)CCCCN4[C@H]3CO)cc2)cc1 | inactive
46 | Cc1nnc(SCC2=C(C(=O)[O-])N3C(=O)C(NC(=O)Cn4cnnn4)C3SC2)s1.[Na+] (stereo not given) | inactive
47 | COc1ccc(NC(=O)Nc2ccc3c(c2)CC(=O)N([C@H](C)CO)C[C@@H](C)[C@@H](CN(C)Cc2ccc(Cl)c(Cl)c2)O3)cc1 | active
48 | Cc1noc(C)c1NC(=O)N(C)C[C@@H]1OCCCC[C@@H](C)Oc2ccc(NC(=O)Cc3ccccc3)cc2C(=O)N([C@H](C)CO)C[C@H]1C | inactive
49 | C[C@@H]1CN([C@@H](C)CO)C(=O)c2cc(NC(=O)Cc3cn(C)c4ccccc34)ccc2O[C@H]1CN(C)Cc1ccc(Cl)c(Cl)c1 | inactive
50 | COc1ccc(S(=O)(=O)N(C)C[C@H]2Oc3ncc(-c4ccncc4)cc3C(=O)N([C@@H](C)CO)C[C@@H]2C)cc1 | inactive
51 | C[C@@H]1CN([C@@H](C)CO)C(=O)c2cccc(NC(=O)Nc3ccc(C(F)(F)F)cc3)c2O[C@H]1CN(C)C(=O)Nc1cccc2ccccc12 | inactive
52 | COc1cccc2c1C(=O)c1c(O)c3c(c(O)c1C2=O)CC(O)(C(=O)CO)CC3OC1CC(N)C(O)C(C)O1 (stereo not given) [listing 1 of 2 here] | active
53 | C[C@H]1CN([C@@H](C)CO)C(=O)c2cc(NS(=O)(=O)c3ccc(Cl)cc3)ccc2O[C@H]1CN(C)Cc1ccc(-c2ccccc2)cc1 | inactive
54 | C[C@H](CO)N1C[C@H](C)[C@@H](CN(C)C(=O)CCCN(C)C)OCCCC[C@H](C)Oc2ccc(NS(=O)(=O)c3cn(C)cn3)cc2C1=O | inactive
55 | C[C@H](CO)N1C[C@H](C)[C@H](CN(C)Cc2cccc(C(F)(F)F)c2)Oc2ncc(-c3cccc(C(F)(F)F)c3)cc2C1=O | active
56 | COc1ccc(NC(=O)N(C)C[C@H]2Oc3ncc(C#CCN(C)C)cc3C(=O)N([C@@H](C)CO)C[C@@H]2C)cc1 | inactive
57 | O=C(O)c1cc(O)c(O)c(O)c1 [listing 2 of 2 here] | inactive
58 | C[C@H](CO)N1C[C@H](C)[C@@H](CN(C)Cc2ccc(Cl)c(Cl)c2)Oc2ccc(NC(=O)Nc3ccc(C(F)(F)F)cc3)cc2C1=O | active
59 | Cc1noc(C)c1NC(=O)Nc1ccc2c(c1)CC(=O)N([C@H](C)CO)C[C@H](C)[C@H](CN(C)Cc1ccc(C(F)(F)F)cc1)O2 | inactive
60 | CC(C)(C)S(=O)N1Cc2cc(C(=O)NCc3ccc4c(c3)OCO4)nc(-c3cccc(-c4cccc(F)c4)c3)c2[C@H]1CCO (stereo not given in full) | inactive
61 | O=C(O)c1cc(O)c(O)c(O)c1 [listing 1 of 2 here] | active
62 | Oc1ccc(Cl)c2cccnc12 [listing 1 of 2 here] | inactive
63 | C[C@@H]1CN([C@H](C)CO)C(=O)Cc2cc(NC(=O)Nc3ccc(C(F)(F)F)cc3)ccc2O[C@@H]1CN(C)C(=O)Nc1ccc(F)cc1 | inactive
64 | CN1CCN(C)C2(CCN(C(=O)c3ccn[nH]3)CC2)C1=O | inactive
65 | C[C@@H]1CN([C@H](C)CO)C(=O)c2cc(NC(=O)Nc3ccc(C(F)(F)F)cc3)ccc2O[C@H]1CN(C)Cc1ccc2c(c1)OCO2 | inactive
